# ± gives the standard deviation.
# Tested on: EfPiwi piRISC loaded with L1MC piRNA (26 nt)
# Experiment: pre-steady-state target cleavage rate (min^-1); auxiliary factor: 500 nM Ephydatia muelleri Gtsf1; guide: L1MC piRNA 5'p-UAACUAAAUACUAUGCAAGCUGUAGG; MIWI and MILI are mouse PIWI proteins and EfPiwi is from a freshwater sponge; tags in brackets are library labels; higher = faster piRNA-guided slicing of the target
# Summary of the method: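 With or without 500 nM GTSF1 partner protein, 1 nM active affinity-purified piRISC carrying one synthetic guide was mixed with 0.1 nM transcribed, DNA-blocked target RNA library in HEPES–potassium acetate buffer at 33 °C for 0–8 or 0–960 min. Uncleaved targets were sequenced and normalised to depth and to weakly complementary targets, three trials were pooled, and k3 was capped at 0.0001 min^-1. The pre-steady-state cleavage rate came from a burst-and-steady-state fit.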
row,Sequence,pre-steady-state target cleavage rate
1,UCCUGGUACUGCUUGCAUUGUAUUUAGUUA,0.00516 ± 0.0027
2,UCCUGGUACAGGUUGCAAAGUAUUUAGUUA,0.00511 ± 0.0028
3,UCCUGGAUGUGCGUUGCAUAGUAUUUAGUUA,0.00539 ± 0.0024
4,UCCUCCUACAGUCUUGCAUAGUAUUUAGUUA,0.0171 ± 0.006
5,UCCUGGAACUGCUUGCAUAGUAUUUAGUUA,0.0203 ± 0.006
6,UCCUGGAACAGCUUGCUUAGUAUAUAGUUA,0.0104 ± 0.0048
7,UCCUGGAUCAGCUUGCAUAGUAUUUAGUGA,0.0182 ± 0.0068
8,UCCUGGAUGUCCGUUGCAUAGUAUUUAGUUA,0.00412 ± 0.0033
9,UCCUGCUAUAGCUUGCAUAGUAUUUAGUUA,0.014 ± 0.0046
10,UCCUGCUACAGCUUGCAUUGUAUUUUGUUA,0.00346 ± 0.0021
11,UCCUCCUACAGCUUGCAUAGUAUUUCGUUA,0.00416 ± 0.0023
12,UCCUCGUACAGCUUGCAUAGUUUUUAGUUA,0.0267 ± 0.0072
13,UCCUGGAUGUCCCUUGCAUAGUAUUUAGUUA,0.00608 ± 0.0026
14,UCCUGGAUGAGCUUGCAUAGUGUUUAGUUA,0.00987 ± 0.0028
15,UCCUGGAUCACGAUGCAUAGUAUUUAGUUA,0.0115 ± 0.004
16,UCCUCCUACUCCUUGCAUAGUAUUUAGUUA,0.165 ± 0.046
17,UCCUGGAUCACUUGCAUAGUAUUUAGUUA,0.0567 ± 0.014
18,UCCUGGAUCUGGUUGCAUAGUAUUUAGUUA,0.0604 ± 0.015
19,UCCUCCUACAGCUUGCAUGGUAUUUAGUUA,0.0681 ± 0.02
20,UCCUCCUACAGCAUGCAUAGUAUAUAGUUA,0.00519 ± 0.0032

row,Sequence,pre-steady-state target cleavage rate
1,UCCUGCUACUGCUAGCAUAGUAUUUAGUUA,0.0129 ± 0.0034
2,UCCUGGAUGUCCUUGUAUAGUAUUUAGUUA,0.00424 ± 0.0024
3,UCCUGGAUCAGCUACCAUAGUAUUUAGUUA,0.00516 ± 0.0032
4,UCCUGGUACAUGCUUGCAUAGUAUUUAGUUA,0.0077 ± 0.0034
5,UCCUGGAUCAGCUUGCAUAGUAUUUAGAUA,0.00499 ± 0.0022
6,UCCUGCUUCAGCUUGCAUAGUAUUUUGUUA,0.00635 ± 0.0022
7,UCCUGGAACAGGAUGCAUAGUAUUUAGUUA,0.00753 ± 0.0018
8,UCCUGCAACAGCUUGCUUAGUAUUUAGUUA,0.0143 ± 0.0036
9,UCCUCCUACUGCUUGGAUAGUAUUUAGUUA,0.064 ± 0.012
10,UCCUGGAAGAGCUUGCAAAGUAUUUAGUUA,0.018 ± 0.005
11,UCCUGGAUGUGCUUUCAUAGUAUUUAGUUA,0.0041 ± 0.0024
12,UCCUGCUUCAGCUUGCAUAGUAUUUAGUUA,0.103 ± 0.025
13,UCCUGGAUCAGCUUGCAUAGUAUUUAGGUUA,0.00516 ± 0.0024
14,UCCUGGAUGUGCUUGCAUAGUAAUUAGUUA,0.00847 ± 0.0037
15,UCCUGGAUGAGCUUCGCAUAGUAUUUAGUUA,0.0219 ± 0.0059
16,UCCUGCUACAGGAAGCAUAGUAUUUAGUUA,0.0127 ± 0.0035
17,UCCUGCUACUGCUUGCAUACUAUUUAGUUA,0.00669 ± 0.0028
18,UCCUCGUACAGCUUGCAUAGUAUUUAGUUA,0.163 ± 0.036
19,UCCUGGAUGUCCUUGCAUAUUAUUUAGUUA,0.00283 ± 0.0025
20,UCCUGGAUCAGCUUGCAAAGUAUUAAGUUA,0.00373 ± 0.0026

# Source: the supplement of paper PMC10338343
